TDP1 cell noCPT = qHTS for Inhibitors of human tyrosyl-DNA phosphodiesterase 1 (TDP1): qHTS in cells in absence of CPT; DT40 Tdp1-/- hTDP1 cells, no CPT, ATP luminescence, 48 h; Potency, µM (top dose mostly 46.2 µM), without a hit: at the top dose activity change, negative = growth inhibition, usual class: inhibitors; hit rate 15% among 420,000; AID 686978, 2013; note: potency is the fitted concentration of half-maximal effect; % is set by controls: 0 for no effect and ±100 for the full control effect; nearly all actives have a fitted effect of over 55% in size
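A cellular qHTS used chicken DT40 cells lacking endogenous Tdp1 but carrying stably transfected human TDP1. Compounds were applied without camptothecin, and cell growth kinetics were judged by ATP-dependent luminescence after ≥48 hr.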
TGFb inhibitor = inhibitors of TGF-b signaling. HepG2 CAGA-GFP TGF-b/SMAD3 reporter, GFP fluorescence, 18 h; TGF-beta stimulated, 500 pg/mL final. Potency, µM (top dose mostly 46.1 µM), for inactives: at the highest dose activity, negative = inhibition, hits mostly inhibitors. hit rate 1.2% among 410,000; note: potency is the fitted concentration of half-maximal effect; % is set by controls: 0 for no effect and ±100 for the full control effect; nearly all actives have a fitted effect of over 65% in size
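First, reporter cells (HEPG2 CAGA-GFP) rested 2 h at 37 degrees C. Next, compounds were pinned in and TGF-beta added to 500 pg/mL final. After 18 h, GFP was imaged per cell and summed per well.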
IL-1B inflam inh = blocks inflammasome-driven IL-1 beta release; THP-1 LPS/ATP IL-1B secretion, AlphaLISA, 16 h; stronger effect = lower value; activity change, % at 57.5 µM; hit rate 4.7% among 360,000; in the data active = activity change below about -50%; inconclusive = mostly about -30% to -49%; note: % is set by controls: 0 for no effect and ±100 for the full control effect
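THP-1 cells pretreated 1 hr with compounds (up to 57.5 uM final), then stimulated with LPS (250 ng/mL final) plus ATP (1.25 mM final); secreted IL-1B measured by AlphaLISA after 16 hr, decreased signal indicating inhibition.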
DT40 TDP1 CPT = growth inhibition of DT40 Tdp1-/-;hTDP1 cells with camptothecin (screen for TDP1 inhibitors); chicken DT40 Tdp1-/-;hTDP1 cells + 20 nM CPT, ATP luminescence, 48 h; Potency, µM (highest dose often 46.2 µM), for the others: at the highest dose activity change, negative = growth inhibition, most hits filed as inhibitors; hit rate 12% among 420,000; AID 686979; note: potency is the fitted concentration of half-maximal effect; % is set by controls: 0 for no effect and ±100 for the full control effect; nearly all actives have a fitted effect of over 55% in size
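Chicken DT40 Tdp1-/- cells stably complemented with human TDP1 were seeded at 400 cells/well in medium containing 20 nM camptothecin, exposed to pin-transferred compounds, and grown at 37 °C for at least 48 hr. Viability was read as ATP luminescence.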
TDP1 inh = blocks human tyrosyl-DNA phosphodiesterase 1; Q9NUW8; recombinant TDP1, AlphaScreen DNA substrate cleavage; Potency, µM (highest dose often 130 µM), for inactives: at the highest dose activity change, negative = inhibition, most hits filed as inhibitors; AID 485290; hit rate 0.28% among 350,000; note: potency is the fitted concentration of half-maximal effect; % is set by controls: 0 for no effect and ±100 for the full control effect; nearly all actives have a fitted effect of over 40% in size
Target sequence (Q9NUW8 whole entry, looked up): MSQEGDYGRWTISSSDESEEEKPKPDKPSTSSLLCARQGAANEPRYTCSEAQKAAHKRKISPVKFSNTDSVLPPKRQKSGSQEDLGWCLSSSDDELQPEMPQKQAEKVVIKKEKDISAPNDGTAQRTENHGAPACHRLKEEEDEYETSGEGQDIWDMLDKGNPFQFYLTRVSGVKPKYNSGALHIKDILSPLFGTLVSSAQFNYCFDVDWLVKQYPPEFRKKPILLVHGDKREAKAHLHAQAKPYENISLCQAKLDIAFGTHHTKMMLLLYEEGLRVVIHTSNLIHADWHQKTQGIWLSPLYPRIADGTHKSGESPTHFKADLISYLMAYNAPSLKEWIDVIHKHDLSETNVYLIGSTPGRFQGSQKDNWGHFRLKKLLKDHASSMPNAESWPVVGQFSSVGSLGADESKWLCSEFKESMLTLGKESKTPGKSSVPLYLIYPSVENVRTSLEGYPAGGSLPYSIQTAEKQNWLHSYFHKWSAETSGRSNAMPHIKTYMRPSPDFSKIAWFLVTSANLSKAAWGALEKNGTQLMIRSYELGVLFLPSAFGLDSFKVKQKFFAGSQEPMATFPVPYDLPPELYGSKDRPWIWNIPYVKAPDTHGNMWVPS
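Recombinant E. coli-expressed Tdp1 (1 nM) preincubated with compound 15 min at RT, then 5'-biotin/3'-phosphotyrosine-FITC DNA substrate (15 nM) added for 5 min. AlphaScreen beads (10 ug/ml) added, 10 min RT; tyrosine-FITC cleavage read as signal loss.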
HepG2 tox = HepG2 cytotoxicity, counter-screen for TGF-b inhibitors; AID 588856; hit rate 0.76% among 410,000; Potency, µM (doses to about 46.1 µM), for inactives: top-dose activity change, negative = cytotoxicity, usual class: cytotoxic; HepG2 CAGA-GFP viability, ATP luminescence, 18 h; note: potency is the fitted concentration of half-maximal effect
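CellTiter-Glo luminescence gave cytotoxicity after 18 hours at 37 degrees C. The cells were HepG2 CAGA-GFP in 1% FBS DMEM, stimulated with 500 pg/mL TGF-beta after compound addition. %Activity was normalised to no-cell wells (complete cell-killing) and DMSO (no toxicity), and curves were fitted and classified.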
Numbers without * were called inactive; i = inactive; ? = inconclusive; / = not tested or not shown; [ ] = dose if it differs, or a comment. The list is not random: actives were taken first. Their share in the collection is about 18%. Unless noted, calls come from the whole dose curve; as a rule, active = well fitted curve in the direction sought with a large enough effect; inconclusive = small, poorly fitted or top-dose-only effect, or another doubt; inactive = no such curve, though single readings can be large; an effect the other way counts as inactive or inconclusive.

SMILES	TDP1 cell noCPT	TGFb inhibitor	IL-1B inflam inh	DT40 TDP1 CPT	TDP1 inh	HepG2 tox
CCOc1ccccc1OCCC(=O)OCC(=O)Nc1c(C)nn(-c2ccccc2)c1C	-9.7%	21.1%	19.3	-12.4%	-9.0%[0.505 µM]	-20.5%
COc1ccc(N2C(=O)c3ccccc3NC(=O)C2C(=O)NCc2ccco2)cc1 (stereo not given)	-22.0%	/	-10.8	?	/	/
Cc1cc(N/N=C/c2ccc(O)c(C)c2O)nc(-c2ccccc2O)n1	9.2µM*	?	-98.0*	13µM*	2.8%	11.2µM*
CCOc1ccc(Nc2nc(N)c([N+](=O)[O-])c(N3CCOCC3)n2)cc1	?	11.0%	-12.8	-3.5%	/	4.6%
CC(NC(=O)c1cc2c(=O)n(C)c3ccccc3c2n1C)c1ccc2c(c1)OCCO2 (stereo not given)	13µM*	-13.7%	13.0	29.1µM*	/	-5.1%
O=C(CSCc1ccccc1)N=Nc1c(O)[nH]c2ccccc12	-28.1%	-21.4%	-3.2	-2.4%	5.7%	-7.7%
Cc1ccc2oc(-c3cccc(N)c3)nc2c1	?	1.7%	3.1	-0.7%	5.4%	-31.1%
N=C1SCC(=O)N1c1ncc(Cc2cccc(Cl)c2)s1	?	?	-103.0*	?	8.4%	-9.2%
CN1C/C(=C/c2ccncc2)C(=O)/C(=C/c2ccncc2)C1	-28.8%	1.2%	2.7	?	11.8%	-3.9%
CCOc1ccccc1N(CC(=O)Nc1ccc(OC)c(OC)c1)S(=O)(=O)c1ccccc1	?	-1.5%	10.1	?	2.9%	-32.7%
Cc1ccc(NC(=O)c2cc(S(=O)(=O)N(C)C3CCCCC3)ccc2F)cc1C	18.4µM*	0.0%	/	18.4µM*	-2.6%	-34.2%
Cc1nc2sccn2c(=O)c1S(=O)(=O)Nc1cc(Cl)ccc1O	?	-22.0%	/	?	0.0%	-26.2%
Cc1cc(C)n(-c2ncc(C#N)cn2)n1	-0.6%	?	8.4	3.2%	0.0%	4.5%
Cc1cc(C)n(-c2nc(NC(C)(C)C)nc(NC(C)(C)C)n2)n1	1.84µM*	21.5%	13.7	2.06µM*	3.8%	1.4%
O=C(COc1ccc2ccccc2c1)NC1CC(=O)N(c2cccc(F)c2)C1 (stereo not given)	?	?	/	?	5.2%	-9.4%
COc1cc2c(cc1OC)C(C)N(C(=O)c1cccs1)CC2 (stereo not given)	?	-7.9%	-15.9	?	2.7%	3.2%
Cc1ccc(C(=O)N/N=C/c2nc3ccccc3n2C)cc1	18.4µM*	-6.8%	28.5	?	-9.3%	-14.7%
COc1ccc(-c2noc(CSc3nc4ccccc4[nH]3)n2)cc1OC	18.4µM*	?	/	23.1µM*	7.1%	-36.6%
COC(=O)C1=C(C)N(c2ccc(C(=O)OC)cc2)C(=O)C1	?	-4.2%	8.9	?	5.5%	-24.9%
CCCCN(CC)Cc1ccc(CNC(=O)Nc2ccc(Cl)cc2)o1	5.8µM*	?	-62.0*	3.26µM*	-2.3%	-39.2%
CCOc1cc(C(=O)NN2CCOCC2)cc(OCC)c1OCC	7.0%	-2.7%	0.6	2.9%	/	4.8%
Nc1nc(NCC2CCC(CNS(=O)(=O)c3cccc4ccccc34)CC2)nc2ccccc12 (stereo not given)	/	/	/	/	18.7%	/
COC(=O)C1=CN(Cc2ccc(F)cc2)C=C(C(=O)OC)C1c1cc(OC)c(OC)c(OC)c1	0.8%	15.5%	-18.1	-4.6%	/	-17.6%
O=C(CCCc1ccccc1)c1ccc2c(c1)OCCO2	-20.2%	-15.8%	14.4	-16.5%	?	-34.8%
CCCCNC(=O)C1(C)CCCCN1Cc1ccc(OCc2ccccc2)cc1 (stereo not given)	20.6µM*	?	-24.9	20.6µM*	/	-17.5%
COc1cc(C(=O)NCC(c2cccnc2)N2CCc3ccccc3C2)cc(OC)c1OC (stereo not given)	?	?	/	?	-1.3%	-13.5%

Bioassay records as filed in PubChem.
